Screens from PubChem BioAssay.
A selection: hits, their analogues and other compounds. The true share with any hit is near 7.5%.
NPC1 prom act = activators of NPC1 promoter; Huh7 NPC1 promoter luciferase reporter, 24 h; Potency, µM (titrated, usually from 9.22 µM), without a hit: at the highest dose activation, most hits filed as activators; 2.4% of 320,000 active; AID 485313; further: % of control where 0% means no effect; nearly all actives have a fitted effect of over 60% in size
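Compounds in DMSO were transferred onto Huh7 NPC1-luciferase reporter cells pre-incubated 2 h; after 24 h at 37 °C, Amplite reagent was dispensed and luminescence recorded 10 min later.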
SMN2 splice up = enhancers of SMN2 splice variant expression | HEK293 SMN2-luciferase splicing reporter, luminescence, 30-36 h | 2.8% of 210,000 active | AID 1458 | Potency, µM (titrated, usually from 46.1 µM), inactives show top-dose activity change, positive = activation, most hits filed as activators; further: % of control where 0% means no effect; nearly all actives have a fitted effect of over 55% in size
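HEK293 cells carry an SMN2 […]–luciferase reporter in which exon 7 inclusion puts luciferase in frame. Cells were plated 10-12 h before compound addition, then incubated 30-36 h at 37C. ONE-Glo luminescence was read; sodium butyrate at 4.5 mM final served as control.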
ELG1 genotoxic = induces genotoxicity in HEK293T cells with luciferase-tagged ELG1; HEK293T ELG1-luciferase reporter, luminescence, 16 h; Potency, µM (top dose mostly 46 µM), inactives show at the top dose activity change, positive = activation, most hits filed as activators; 1.3% of 330,000 active; AID 504466; further: % of control where 0% means no effect; nearly all actives have a fitted effect of over 60% in size
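DMSO vehicle served as control against compound-treated ELG1-luciferase HEK293T cells; exposure lasted 16 hr at 37 °C and 5% CO2, followed by ONE-Glo luminescence detection after 30 min.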
Luc counter = blocks Kinase-Glo luciferase, a counter-screen artifact. 0.28% of 200,000 active. Potency, µM (series often up to 38.3 µM), inactives show at the highest dose activity change, negative = inhibition, actives largely listed as inhibitors. Q27757. Kinase-Glo luciferase, ATP luminescence, 8 min; further: on the % scale 0 is the no-effect control and ±100 the full control effect; nearly all actives have a fitted effect of over 60% in size
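Light output from Kinase-Glo luciferase with luciferin and 10 uM ATP in 50 mM imidazole pH 7.2, KCl, MgCl2, Tween 20, BSA; compound pin-delivered, 8-min ambient incubation, then luminescence read.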
FLuc modulator = counter-screen for miR-21 project: firefly luciferase inhibitors or activators | P08659 | purified FLuc, Km substrates, luminescence inhibition | Potency, µM (top dose mostly 57.5 µM), without a hit: at the highest dose activity change, negative = inhibition, actives largely listed as inhibitors | 6.9% of 360,000 active | AID 588342;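 further: plate controls were vehicle for no effect and reference inhibitor for full effect; nearly all actives have a fitted effect of over 55% in size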
Target sequence (P08659 whole entry, looked up): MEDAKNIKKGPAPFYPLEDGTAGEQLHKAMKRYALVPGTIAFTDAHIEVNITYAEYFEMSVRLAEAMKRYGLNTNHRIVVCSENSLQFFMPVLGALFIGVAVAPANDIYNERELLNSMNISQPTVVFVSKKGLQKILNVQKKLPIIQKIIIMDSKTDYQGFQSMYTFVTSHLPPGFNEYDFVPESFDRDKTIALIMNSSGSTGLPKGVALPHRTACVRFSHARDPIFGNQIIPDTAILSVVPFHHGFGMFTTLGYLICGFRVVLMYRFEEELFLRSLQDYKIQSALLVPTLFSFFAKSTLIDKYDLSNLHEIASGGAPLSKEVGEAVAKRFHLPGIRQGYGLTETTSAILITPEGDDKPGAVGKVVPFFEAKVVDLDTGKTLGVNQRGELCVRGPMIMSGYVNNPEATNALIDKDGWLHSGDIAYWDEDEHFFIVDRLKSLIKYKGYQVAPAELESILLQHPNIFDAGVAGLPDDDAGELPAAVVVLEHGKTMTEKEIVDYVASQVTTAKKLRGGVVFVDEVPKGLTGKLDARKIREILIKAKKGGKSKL
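Biochemical qHTS of compounds, final roughly 60 µM downward over six points, against 10 nM purified firefly luciferase using Km concentrations of substrates (10 uM D-luciferin, 10 uM ATP) in Tris acetate pH 7.5 buffer; luminescence output.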
Rab9 promoter act = activators of Rab9 promoter; Huh7 Rab9 promoter-luciferase reporter, luminescence, 24 h; Potency, µM (titrated, usually from 9.22 µM), for the others: top-dose activation, negative = inhibition, most hits filed as activators; 2.8% of 320,000 active; AID 485297; further: % of control where 0% means no effect; nearly all actives have a fitted effect of over 60% in size
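Huh7 cells stably carrying a Rab9 promoter-luciferase reporter, 1500 cells per well in OP-MEM I with 10% FBS, treated with compound 24 hours at 37C. Luciferase activity read by luminescence after 10 minutes with Amplite reagent.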
* marks the source's active call; other numbers are inactive results; u = inconclusive; x = no result given; [ ] = remark or other dose. The call rests on the fitted dose curve; in most records, active means well fitted curve in the direction sought with a large enough effect; inconclusive means small, poorly fitted or top-dose-only effect, or another doubt; inactive means no such curve, though single readings can be large; an effect the other way counts as inactive or inconclusive. Potency means the concentration at half of the fitted maximal effect.

SMILES	NPC1 prom act	SMN2 splice up	ELG1 genotoxic	Luc counter	FLuc modulator	Rab9 promoter act
O=C(Nc1onc2c1CCCC2)c1ccccc1	x	u	x	x	4.78µM*	x
CCOC(=O)c1ccc2nc(NC(=O)C(C)C)sc2c1	1.12µM*	11.2µM*	u	-1.4%	9.53µM*	3.55µM*
O=C(O)CSc1nc(-c2ccccc2)nc2c1oc1ccccc12	3.0%	-7.1%	-0.3%	-3.7%	21.3µM*	-2.9%
O=C(CNC(=O)c1ccccc1F)N/N=C/c1ccc2c(c1)OCO2	u	x	u	x	16.9µM*	u
COc1ccccc1CNS(=O)(=O)c1ccc2c(c1)CC(C)N2C(C)=O (stereo not drawn)	x	x	x	x	-7.0%	x
O=C1C(=O)N(CCN2CCOCC2)C(c2ccccn2)/C1=C(/O)c1ccc(F)cc1 (stereo not drawn)	5.1%	1.3%	3.3%	1.1%	-1.8%	-5.0%
CNc1oc(-c2ccc(Cl)cc2)nc1C#N	u	13.5%	u	-7.0%	10.7µM*	u
O=C(Nc1cccc(NC(=O)c2cccc(F)c2)n1)c1cccc(F)c1	-2.7%	x	-1.1%	x	19µM*	0.3%
CCOc1ccc(-c2cccc(NC(=O)COc3ccc(Cl)cc3)c2)nn1	8.7%	x	-2.6%	x	13.5µM*	9.6%
COc1ccc(-c2cc(C(=O)NCc3ccc(F)cc3)no2)cc1	x	-1.0%	x	x	0.8%	x
CC1(C)CNc2cc([N+](=O)[O-])ccc2S1	u	13.5%	u	0.8%	26.9µM*	u
Cc1c(C(=O)O)sc2nc(/C=C/c3cccc(O)c3)[nH]c(=O)c12	-11.7%	x	0.5%	x	16.9µM*	-7.0%[1.84 µM]
COc1cc2c(-c3ccccc3Cl)nc3c(c(C)nn3-c3ccccc3)c2cc1OC	x	-5.7%	x	x	-0.1%	x
COc1cc(Cl)cc(/C=C/c2ccc3ccccc3n2)c1OC(C)=O	2µM*	2.51µM*	u	-3.0%	6.75µM*	2.51µM*
CCNC(=O)CC1C(=O)N(c2cccc(OC)c2)C(=O)N1Cc1ccc(OC)c(OC)c1 (stereo not drawn)	x	0.6%	x	x	-0.4%	x
CCOc1ccc2nc(N3C(=O)/C(=C/c4ccc(Cl)cc4)NC3=S)sc2c1	13.0%	5.6%	-0.5%	-0.3%	9.53µM*	3.4%
CC(=O)N1CCC2(CCCN(c3ccc(-c4ccccc4)cc3)C2)CC1	x	-37.7%	x	-0.4%	x	x
COc1ccc(S(=O)(=O)Nc2ccc(N3CCOCC3)cc2)cc1	0.5%	x	-4.2%	x	0.6%	1.2%
O=c1[nH]c(=O)n(C2CC(O)C(CO)O2)cc1C(F)(F)F (stereo not drawn)	x	-14.7%	x	-5.9%	x	x
CC(C)C(=O)N1CCN(c2ccc(NC(=O)c3cccs3)cc2Cl)CC1	8.6%	x	-8.5%	3.7%	u	7.5%
CC1=C(c2ccc(C)cc2)S(=O)(=O)N=C1N1CCN(c2ccccc2)CC1	x	x	x	x	-1.1%	x
COc1ccc(CCNC(=O)CCn2c(=O)c3cccn3c3ccc(F)cc32)cc1OC	x	x	x	x	-9.5%	x
COc1ccc(CNC(=O)C(C)Sc2nc3ccccc3c(=O)n2CC2CCCO2)cc1 (stereo not drawn)	-8.5%	x	3.0%	x	6.8%	-7.1%
Cc1ccc(NC(=O)CC2Nc3ccccc3NC2=O)cc1Cl (stereo not drawn)	14.6%	-5.2%	u	1.8%	23.9µM*	23.4%
CNC(=S)/N=C(/Nc1ccccc1)c1ccccc1	-2.0%	-17.2%	-7.0%	6.0%	-19.3%	-4.6%
O=c1[nH]c2ccccc2nc1Cc1ccccc1	1.0%	2.2%	0.1%	-1.9%	0.2%	4.7%
Cc1nc(-c2cccc(NC(=O)COc3ccc(Cl)cc3)c2)cs1	3.3%	x	-17.9%	x	13.5µM*	-0.5%
CCOC(=O)c1c(/N=C/c2ccc(OC)cc2O)sc2c1CCN(C)C2	1.4%	x	-1.5%	x	u	-2.6%
Cc1ccc(Cl)cc1-n1c(=O)c2sc3ccccc3c2n(CC(=O)NC2CCCCC2)c1=O	x	-3.4%	x	x	1.2%	x
O=C(Nc1nccc(-c2cccs2)n1)c1cccs1	2.82µM*	u	u	-10.8%	19µM*	u
